PubChem BioAssay (NCATS)
Results filed as inconclusive are left out. This is one part of the list. Activity calls are given as the source filed them. Calls come from the whole dose curve; as a rule, active = well fitted curve in the direction sought with a large enough effect; inconclusive = small, poorly fitted or top-dose-only effect, or another doubt; inactive = no such curve, though single readings can be large; an effect the other way counts as inactive or inconclusive.

Tests used:
[1] = molecular target: Rap guanine nucleotide exchange factor 3 (Homo sapiens) (UniProt O95398); assay: Confirmatory qHTS for antagonist of cAMP-regulated guanine nucleotide exchange factor 3 (EPAC1) (AID 1645880); conditions: EPAC1 Rap1B-BODIPY-GDP exchange, fluorescence; activity, negative = inhibition: at 115 µM (top of the series); note: nearly all actives have a fitted effect of over 55% in size; note: potency is the fitted concentration of half-maximal effect;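 for activity, negative = inhibition: plate controls were DMSO only for no effect and full effect of the ATA control for full effect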
Outline: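 Released BODIPY-GDP fluoresces less than Rap1-bound BODIPY-GDP; the signal is followed at 480/540 nm at 5-min intervals over 30 min, after 5 min at room temperature. Reactions contain 100 nM EPAC1, 250 nM RAP1B-BODIPY-GDP and 50 uM GDP; results are normalized to ATA and DMSO.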

[2] = molecular target: Rap guanine nucleotide exchange factor 3 (Homo sapiens) (UniProt O95398); assay: Confirmatory qHTS for agonist of cAMP-regulated guanine nucleotide exchange factor 3 (EPAC1) (AID 1645881); note: nearly all actives have a fitted effect of over 75% in size; note: potency is the fitted concentration of half-maximal effect;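 for activation: EPAC1 catalysed release of BODIPY-GDP from Rap1B seen as fluorescence loss; 100% = effect of cAMP agonist control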
[3] = molecular target: Rap guanine nucleotide exchange factor 4 (Homo sapiens) (UniProt Q8WZA2); assay: Confirmatory qHTS for agonist of cAMP-regulated guanine nucleotide exchange factor 4 (EPAC2) (AID 1645884);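 note: nucleotide exchange releases bodipy-GDP from Rap1 and this lowers its fluorescence; nearly all actives have a fitted effect of over 65% in size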; note: potency is the fitted concentration of half-maximal effect; for activation: % is set by controls: 0 for no effect and ±100 for the full control effect
[4] = molecular target: Rap guanine nucleotide exchange factor 4 (Homo sapiens) (UniProt Q8WZA2); assay: Confirmatory qHTS for antagonist of cAMP-regulated guanine nucleotide exchange factor 4 (EPAC2) (AID 1645885); note: nearly all actives have a fitted effect of over 25% in size; note: potency is the fitted concentration of half-maximal effect
[5] = molecular target: Rap guanine nucleotide exchange factor 3 (Homo sapiens) (UniProt O95398); assay: Counterscreen qHTS for agonist of cAMP-regulated guanine nucleotide exchange factor 3 (EPAC1) (AID 1645889); note: nearly all actives have a fitted effect of over 40% in size; note: potency is the fitted concentration of half-maximal effect; for activation: % of control where 0% means no effect
Outline: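 Rap1B–BODIPY-GDP (250 nM) with 50 uM GDP; compounds pin-transferred to 9.74 nM–152 uM final (activator) or from 7.32 nM upwards (inhibitor). Fluorescence Ex/Em 480/540 nm read at 5 and 30 min, then after adding cAMP or buffer, at room temperature.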

[6] = molecular target: Tumor susceptibility gene 101 protein (Homo sapiens) (UniProt Q99816); assay: qHTS Assay for Iinhibitors of HIV-1 Budding by Blocking the Interaction of PTAP/TSG101: Hit Validation (AID 651600); note: nearly all actives have a fitted effect of over 70% in size; note: potency is the fitted concentration of half-maximal effect
Outline: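 FITC-PTAP peptide (50 nM final) binding to Tsg101 binding domain (10 uM final) was measured by polarization after 20 min at r.t. with compounds, in 10 mM HEPES pH 7.5 buffer with 0.15 M NaCl and 0.01% Tween 20.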

[7] = molecular target: Vitamin D3 receptor (Homo sapiens) (UniProt P11473); assay: qHTS for Inhibitors of the vitamin D receptor (VDR): Hit Validation in Primary Screen (AID 602199); conditions: VDR-coactivator inhibition assay, qHTS confirmation; note: potency is the fitted concentration of half-maximal effect
Outline: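 Fluorescence polarization (Ex 620/Em 688 nm) of Alexa 647-SRC2-3 peptide with 800 nM VDR and 5 uM LG19078. Compounds at several concentrations, 2 h at room temperature.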

[8] = molecular target: Vitamin D3 receptor (Homo sapiens) (UniProt P11473); assay: qHTS for Inhibitors of the vitamin D receptor (VDR): Hit Validation using a Beta-Lactamase Assay (AID 602202); note: % is set by controls: 0 for no effect and ±100 for the full control effect
Outline: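 Stably transfected HEK293 cells expressing VDR-GAL4 DNA-binding domain fusion with UAS-driven beta-lactamase reporter, activated by agonist LG190178; compounds incubated 18 h, then FRET beta-lactam substrate 2 h; cleaved substrate read at 447 nm emission.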

[9] = qHTS for Inhibitors of the vitamin D receptor (VDR): Hit Validation using a Cytotoxicity Assay (AID 602204);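 note: plate controls were DMSO for no effect and high-concentration cycloheximide for full effect; nearly all actives have a fitted effect of over 75% in size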
Outline: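 Compounds stayed on cells (20,000/well, plated 4 hours earlier) for 18 hours. Viability then taken as ATP content by CellTiter-Glo, read as luminescence after 30 minutes. Controls: high-concentration cycloheximide (positive), DMSO (negative).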

Chain of Rap guanine nucleotide exchange factor 4 (Homo sapiens) (Q8WZA2 whole entry, looked up): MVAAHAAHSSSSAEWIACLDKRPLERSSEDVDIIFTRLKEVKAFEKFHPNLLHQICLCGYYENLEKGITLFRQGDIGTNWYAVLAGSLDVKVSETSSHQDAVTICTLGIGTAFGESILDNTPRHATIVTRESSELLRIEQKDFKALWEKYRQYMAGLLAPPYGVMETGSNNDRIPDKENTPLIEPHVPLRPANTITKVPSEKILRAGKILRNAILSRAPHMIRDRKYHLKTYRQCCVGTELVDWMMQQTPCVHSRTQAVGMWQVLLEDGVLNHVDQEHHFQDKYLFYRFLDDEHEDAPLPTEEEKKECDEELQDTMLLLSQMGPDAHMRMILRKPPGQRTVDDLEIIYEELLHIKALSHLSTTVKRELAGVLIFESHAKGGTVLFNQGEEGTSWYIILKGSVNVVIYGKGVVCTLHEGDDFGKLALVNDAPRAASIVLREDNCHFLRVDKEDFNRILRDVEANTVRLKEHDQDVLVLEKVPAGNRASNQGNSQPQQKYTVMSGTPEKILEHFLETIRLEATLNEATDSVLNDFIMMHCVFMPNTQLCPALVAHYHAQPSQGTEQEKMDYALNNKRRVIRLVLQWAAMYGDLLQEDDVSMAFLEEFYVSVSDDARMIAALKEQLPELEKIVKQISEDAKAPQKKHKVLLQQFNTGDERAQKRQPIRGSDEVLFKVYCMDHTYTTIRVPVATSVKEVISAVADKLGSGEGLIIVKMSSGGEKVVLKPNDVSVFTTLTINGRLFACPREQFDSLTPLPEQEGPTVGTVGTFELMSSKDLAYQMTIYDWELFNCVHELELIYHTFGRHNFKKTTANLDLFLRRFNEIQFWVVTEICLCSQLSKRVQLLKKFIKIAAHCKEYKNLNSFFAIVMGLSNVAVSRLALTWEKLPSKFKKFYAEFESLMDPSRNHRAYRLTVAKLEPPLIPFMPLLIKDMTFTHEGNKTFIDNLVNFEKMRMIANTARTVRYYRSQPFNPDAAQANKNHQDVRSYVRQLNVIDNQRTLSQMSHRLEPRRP
Chain of Rap guanine nucleotide exchange factor 3 (Homo sapiens) (O95398 whole entry, looked up): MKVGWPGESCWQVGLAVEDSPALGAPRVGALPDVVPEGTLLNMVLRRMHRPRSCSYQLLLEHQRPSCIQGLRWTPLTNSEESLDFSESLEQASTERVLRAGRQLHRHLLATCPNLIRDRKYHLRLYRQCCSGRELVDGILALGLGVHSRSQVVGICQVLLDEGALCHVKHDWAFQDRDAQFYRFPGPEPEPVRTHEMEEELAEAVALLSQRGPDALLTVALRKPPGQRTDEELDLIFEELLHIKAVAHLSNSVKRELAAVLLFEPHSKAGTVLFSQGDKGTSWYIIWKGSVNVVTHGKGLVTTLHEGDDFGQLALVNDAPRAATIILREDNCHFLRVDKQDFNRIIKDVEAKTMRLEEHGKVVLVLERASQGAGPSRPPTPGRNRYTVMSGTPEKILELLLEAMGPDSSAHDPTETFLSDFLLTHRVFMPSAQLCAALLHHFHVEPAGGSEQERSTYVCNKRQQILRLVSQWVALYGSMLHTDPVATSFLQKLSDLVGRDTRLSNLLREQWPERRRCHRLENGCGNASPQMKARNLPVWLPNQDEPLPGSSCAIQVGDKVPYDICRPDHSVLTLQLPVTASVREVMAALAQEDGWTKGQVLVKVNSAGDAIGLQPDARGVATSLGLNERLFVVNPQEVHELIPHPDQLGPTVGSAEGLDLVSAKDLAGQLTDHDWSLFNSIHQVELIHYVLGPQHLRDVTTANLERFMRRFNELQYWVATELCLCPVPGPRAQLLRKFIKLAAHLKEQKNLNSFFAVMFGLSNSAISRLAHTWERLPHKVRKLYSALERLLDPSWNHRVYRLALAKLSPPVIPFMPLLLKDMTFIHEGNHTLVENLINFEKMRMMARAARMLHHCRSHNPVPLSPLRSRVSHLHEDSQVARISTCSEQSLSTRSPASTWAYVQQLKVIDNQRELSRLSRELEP
Chain of Tumor susceptibility gene 101 protein (Homo sapiens) (Q99816 whole entry, looked up, the tested form may be a part): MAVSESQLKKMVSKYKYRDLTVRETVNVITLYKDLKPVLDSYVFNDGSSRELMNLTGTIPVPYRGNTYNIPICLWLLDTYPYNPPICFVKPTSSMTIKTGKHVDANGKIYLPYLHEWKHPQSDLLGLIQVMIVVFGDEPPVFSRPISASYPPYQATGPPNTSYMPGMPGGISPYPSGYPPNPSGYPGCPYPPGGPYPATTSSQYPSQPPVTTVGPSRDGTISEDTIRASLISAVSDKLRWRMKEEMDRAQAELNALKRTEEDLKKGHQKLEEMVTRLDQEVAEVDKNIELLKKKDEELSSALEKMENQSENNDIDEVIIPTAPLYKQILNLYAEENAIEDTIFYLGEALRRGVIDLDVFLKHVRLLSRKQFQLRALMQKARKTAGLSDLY
Chain of Vitamin D3 receptor (Homo sapiens) (P11473 whole entry, looked up, the tested form may be a part): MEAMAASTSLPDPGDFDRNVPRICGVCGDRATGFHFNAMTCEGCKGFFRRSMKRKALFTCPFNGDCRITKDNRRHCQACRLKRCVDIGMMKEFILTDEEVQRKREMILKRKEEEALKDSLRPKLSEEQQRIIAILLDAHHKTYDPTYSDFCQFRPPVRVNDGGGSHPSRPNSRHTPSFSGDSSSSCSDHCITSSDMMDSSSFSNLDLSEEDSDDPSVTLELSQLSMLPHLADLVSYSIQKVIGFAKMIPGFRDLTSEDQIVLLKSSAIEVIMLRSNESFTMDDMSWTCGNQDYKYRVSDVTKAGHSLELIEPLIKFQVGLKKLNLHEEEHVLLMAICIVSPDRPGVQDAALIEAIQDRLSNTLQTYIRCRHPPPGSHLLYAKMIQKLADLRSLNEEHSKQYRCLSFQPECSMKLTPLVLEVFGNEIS

CC(=O)/C(C#N)=C1\NC(=O)C(Cc2cc(Cl)ccc2Cl)S1 (stereo unspecified)
active: Potency [1] 44.7 µM
inactive: Potency [2] | activation [3] 4.95% [at 17.1 µM, percent relative to cAMP agonist control] | Potency [4] | activation [5] 2.87% [at 30.8 µM]

Brc1ccc(N/N=C(/N=Nc2nn[nH]n2)c2ccccc2)cc1
active: Potency [1] 33.8 µM
inactive: Potency [2] | Potency [3] | Potency [4] | Potency [5]

Cc1cc2ccccn2c1C(=O)c1cccc(F)c1
inactive: Potency [1] | Potency [2] | Potency [3] | Potency [4] | Potency [5]

CC1(Cc2ccccc2OC(F)(F)F)C(=O)Nc2ccc(-c3ccsc3)cc21 (stereo unspecified)
active: Potency [1] 42.6 µM | Potency [4] 33.8 µM
inactive: Potency [2] | Potency [3] | Potency [5]

CCOc1ccc(/C=C2\SC(=S)N(NS(=O)(=O)c3ccc(C)cc3)C2=O)cc1OC
inactive: Potency [2] | activation [3] 5.33% [at 17.1 µM, percent relative to cAMP agonist control] | Potency [4] | activation [5] -1.1% [at 30.8 µM]
active: Potency [1] 56.2 µM

Cc1ccc(S(=O)(=O)NC2CC(=O)N(c3ccc4c(c3)OCCO4)C2)cc1 (stereo unspecified)
inactive: Potency [1] | Potency [2] | activation [3] 3.34% [at 17.1 µM, percent relative to cAMP agonist control] | Potency [4] | activation [5] 22.6% [at 30.8 µM]

O=C(NCCS(=O)(=O)N1CCc2ccccc2C1)c1ccccc1
inactive: Potency [1] | Potency [2] | Potency [3] | Potency [4] | Potency [5]

CCOC(=O)c1cnc2ccc(OC)cc2c1Nc1ccc(N2CCN(C)CC2)cc1
inactive: Potency [6] | Potency [1] | Potency [2] | activation [3] 12.5% [at 17.1 µM, percent relative to cAMP agonist control] | Potency [4] | activation [5] 12.2% [at 30.8 µM]

CCCC(=O)N=C1SC2CS(=O)(=O)CC2N1c1ccc(CC)cc1 (stereo unspecified)
inactive: Potency [1] | Potency [2] | activation [3] -7.85% [at 17.1 µM, percent relative to cAMP agonist control] | Potency [4] | activation [5] -1.33% [at 30.8 µM]

O=C(O)CN1C(=O)/C(=C\c2ccccc2OCc2ccc(Cl)cc2)SC1=S
active: Potency [1] 37.9 µM | Potency [4] 42.6 µM
inactive: Potency [2] | Potency [3] | Potency [5]

N#CCOC(=O)[C@H](Cc1c[nH]c2ccccc12)NS(=O)(=O)c1ccc(Cl)cc1
active: Potency [1] 37.9 µM | Potency [4] 53.6 µM
inactive: Potency [2] | Potency [3] | Potency [5]

COc1cc(NC(=O)c2ccnc(N)c2)cc(C(=O)Nc2cccc(C(F)(F)F)c2)c1
inactive: Potency [2] | Potency [3] | Potency [4] | Potency [5]
active: Potency [1] 42.6 µM

CC(C)CC1C(=O)N(Cc2cn(Cc3ccco3)nn2)CCS(=O)(=O)N1Cc1ccc(-c2ccc(F)cc2)cc1 (stereo unspecified)
active: Potency [1] 84.9 µM | Potency [4] 21.3 µM
inactive: Potency [2] | Potency [3] | Potency [5]

Cn1cc(C(CO)Cc2ccccc2)c2ccccc21 (stereo unspecified)
inactive: Potency [1] | Potency [2] | activation [3] 4.77% [at 17.1 µM, percent relative to cAMP agonist control] | Potency [4] | activation [5] 2.04% [at 30.8 µM]

Cc1ccc(CNC(=O)COc2ccc(C(=O)c3ccc(F)cc3)cc2)cc1
inactive: Potency [1] | Potency [2] | Potency [3] | Potency [4] | Potency [5]

O=S(=O)(O)c1cc(O)c(N=Nc2ccc(O)cc2O)c2ccccc12
inactive: Potency [2] | Potency [3] | Potency [5]
active: Potency [1] 37.9 µM | Potency [4] 21.3 µM

C=CCN(CC=C)C(=O)COn1nnc2ccc(S(=O)(=O)N3CCOCC3)cc21
inactive: Potency [1] | Potency [2] | Potency [3] | Potency [4] | Potency [5]

C/C(CC(=O)Nc1ccc(Cl)c(C(F)(F)F)c1)=N\NC(=O)c1cnccn1
inactive: Potency [1] | Potency [2] | Potency [3] | Potency [4] | Potency [5]

CCOC(=O)N1c2ccccc2Sc2ccccc21
inactive: Potency [1] | Potency [2] | activation [3] 4.1% [at 17.1 µM, percent relative to cAMP agonist control] | Potency [4] | activation [5] 15.6% [at 30.8 µM]

CCC/C=C/c1ccc(CN2C(CC(C)C)C(=O)N(Cc3cn(CCC4OCCO4)nn3)CCS2(=O)=O)cc1 (stereo unspecified)
active: Potency [1] 37.9 µM | Potency [4] 23.9 µM
inactive: Potency [2] | Potency [3] | Potency [5]

CCCOc1ccc(/C(O)=C2/C(=O)C(=O)N(c3ccccn3)C2c2ccc(OC)cc2)cc1C (stereo unspecified)
active: Potency [1] 33.8 µM
inactive: Potency [2] | Potency [3] | Potency [4] | Potency [5]

O=C1c2cccc3c(O)ccc(c23)C(=O)N1Cc1ccco1
inactive: Potency [1]
active: Potency [6] 1.46 µM | Potency [2] 100 µM | Potency [3] 100 µM | Potency [4] 67.5 µM | Potency [5] 70.8 µM

Cn1/c(=N\NC(=O)C2CCCCC2)sc2ccccc21
inactive: Potency [1] | Potency [2] | Potency [3] | Potency [4] | Potency [5]

CCOC(=O)c1c(-c2ccc(-c3ccccc3)cc2)csc1NC(=O)CCC(=O)O
inactive: Potency [2] | Potency [3] | Potency [4] | Potency [5]
active: Potency [1] 42.6 µM

O=C(O)c1ccc2c(c1)C(=O)N(c1ccc(/C=C/C(=O)c3ccccc3)cc1)C2=O
inactive: Potency [8] | Potency [9] | Potency [2] | activation [3] 5.43% [at 17.1 µM, percent relative to cAMP agonist control] | Potency [4] | activation [5] 8.33% [at 30.8 µM]
active: Potency [7] 10.6 µM | Potency [1] 39.8 µM

O=C(CSc1n[nH]c(-c2ccccc2)n1)c1ccc(O)c(O)c1
active: Potency [1] 42.6 µM
inactive: Potency [2] | Potency [3] | Potency [4] | Potency [5]

CCNc1ccc2noc3c2c1C(=O)c1ccccc1-3
active: Potency [6] 3.26 µM | Potency [2] 100 µM | Potency [3] 100 µM | Potency [4] 16.9 µM | Potency [5] 22.4 µM
inactive: Potency [1]
